Results taken from article PMC4336329 (PLoS ONE, 2015).
Among all 310,000 compounds or so, about 2,200 (0.71%) showed an effect of 50% or more. The effect is printed as a negative number. Many of the other results were omitted from the sample, so strong results are more common in it than they were.

Biological target: human ether-à-go-go-related gene (hERG) potassium channel (human, UniProt Q12809)
Assay: primary screen, population patch clamp on CHO cells stably expressing hERG; higher = less effect of the substance

Sequence of human ether-à-go-go-related gene (hERG) potassium channel (Q12809 whole entry, looked up): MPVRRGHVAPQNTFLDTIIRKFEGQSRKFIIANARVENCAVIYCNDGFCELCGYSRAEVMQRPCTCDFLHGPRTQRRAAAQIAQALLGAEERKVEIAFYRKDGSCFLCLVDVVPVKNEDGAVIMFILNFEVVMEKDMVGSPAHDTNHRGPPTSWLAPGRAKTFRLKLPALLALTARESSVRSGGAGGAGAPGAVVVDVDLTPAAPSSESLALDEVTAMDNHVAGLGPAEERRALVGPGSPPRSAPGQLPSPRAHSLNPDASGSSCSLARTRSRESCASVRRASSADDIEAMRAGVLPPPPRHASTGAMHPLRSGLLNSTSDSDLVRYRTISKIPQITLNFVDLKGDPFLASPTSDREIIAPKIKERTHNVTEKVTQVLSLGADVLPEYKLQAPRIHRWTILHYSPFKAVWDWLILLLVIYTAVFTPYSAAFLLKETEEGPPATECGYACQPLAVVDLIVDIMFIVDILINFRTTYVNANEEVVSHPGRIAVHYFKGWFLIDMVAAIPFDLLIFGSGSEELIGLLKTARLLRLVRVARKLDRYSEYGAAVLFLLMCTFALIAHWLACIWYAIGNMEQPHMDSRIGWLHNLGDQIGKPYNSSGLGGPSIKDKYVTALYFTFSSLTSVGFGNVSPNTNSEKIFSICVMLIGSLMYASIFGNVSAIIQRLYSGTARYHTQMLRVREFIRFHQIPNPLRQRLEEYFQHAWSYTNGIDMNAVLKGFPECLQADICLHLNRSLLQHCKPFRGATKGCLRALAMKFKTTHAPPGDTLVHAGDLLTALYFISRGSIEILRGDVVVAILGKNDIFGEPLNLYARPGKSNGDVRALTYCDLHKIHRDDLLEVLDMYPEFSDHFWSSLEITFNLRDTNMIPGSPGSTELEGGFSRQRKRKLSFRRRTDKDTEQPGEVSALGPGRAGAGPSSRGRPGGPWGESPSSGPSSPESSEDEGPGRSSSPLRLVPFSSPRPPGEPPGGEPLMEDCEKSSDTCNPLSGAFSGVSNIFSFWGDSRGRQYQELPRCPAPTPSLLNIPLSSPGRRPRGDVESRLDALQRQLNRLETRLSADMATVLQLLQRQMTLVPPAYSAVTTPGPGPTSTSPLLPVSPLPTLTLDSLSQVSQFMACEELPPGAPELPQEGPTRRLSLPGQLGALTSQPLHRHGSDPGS

Structure (SMILES) | hERG current change (%, negative = inhibition) at 1uM [%]
OCCOCCn1c(C2CCCN2c2nc(-c3ccc(F)cc3)cs2)nc2cc(C(F)(F)F)ccc21 (centres unmarked) | -73.2
N#CCCn1cc(C(=O)Nc2ccc(C(=O)O)cc2)c(-c2ccc([N+](=O)[O-])cc2)n1 | 16
Cc1[nH]n(-c2ccc([N+](=O)[O-])cc2)c(=O)c1C=NCCN1CCN(C(=O)c2ccc(F)cc2)CC1 | -81.7
O=C(O)c1ccc(NS(=O)(=O)c2cc(Cl)ccc2Cl)cc1O | 4.19
CCN1CCC(N2CCN(c3ccc(F)cc3)CC2)CC1 | 10.6
CCCCCn1cc(C(=O)C(=O)N2CCOCC2)c2ccccc21 | 7.53
COCCCNC(=S)N1CCN(c2ccc([N+](=O)[O-])cc2)CC1 | -64.8
C/C=C(\C)C(=O)NCCN1C2=NC[C@H](C(C)C)N2C[C@H]1Cc1ccc(O)cc1 | 29.8
C=CCOC(=O)Nc1ccc(Cl)cc1NC(=O)OCC=C | 0.411
O=C(CCn1c(=O)c2ccccc2n(Cc2cccnc2)c1=O)NCc1ccc2c(c1)OCO2 | 9.51
CCOC(=O)c1ccc(NC(=S)N(CCCN2CCN(CC)CC2)Cc2ccco2)cc1 | -45.4
Cc1csc(N2CCCC2c2nc3cc(Cl)c(N4CCCCC4)cc3n2CCOCCO)n1 (centres unmarked) | -2.57
COc1ccc(C2CC(=O)n3c(nc4ccccc43)S2)cc1OC (centres unmarked) | 12.9
CNc1nc(C)nc(-n2nc(C)cc2C)n1 | 9.5
OCCC1CN(CCCn2cccn2)CCN1Cc1ccccc1 (centres unmarked) | 8.59
COC(=O)c1scc(C)c1-n1ccc(C(=O)C(=O)N(C)C)c1 | 9.29
COc1ccc(-n2c(SCC(=O)N/N=C/c3ccccc3OCC(=O)O)nc3ccccc3c2=O)cc1 | 11.6
CCOc1ccc(CN2CCN(CC3CC3)CC2CCO)cc1 (centres unmarked) | -20.7
COc1ccc(NC(=O)CNC(c2ccccc2)c2ccccc2)cc1.O=C(O)C(=O)O | 14.5
COc1cccc(-c2nc3n(n2)C(c2ccc4c(c2)OCO4)C(C(N)=O)=C(C)N3)c1 (centres unmarked) | 6.43

Structure (SMILES) | hERG current change (%, negative = inhibition) at 1uM [%]
O=C(C1CCCCC1)N1CCN(c2ccnc3cc(Cl)ccc23)CC1 | -27.1
COCCNC(=O)C1CC(c2ccccc2C(F)(F)F)=NO1 (centres unmarked) | 14.7
CCC(=O)N1c2ccc(S(=O)(=O)N3CCN(C)CC3)cc2CC1C (centres unmarked) | 4.4
COc1cccc(C(=O)N2CCN(C(=O)COc3ccc4ccccc4c3)CC2)c1 | -3.85
Cc1cc(N2CCCC2)nc2ccc(NC(=S)NCCCOC(C)C)cc12 | -78.6
COc1ccc(C[C@H]2CN3C(=NC[C@@H]3Cc3ccc(O)cc3)N2CCNC(=O)c2ccc(C)c(Br)c2)cc1 | -18.4
Cc1ccc(NC(=O)CCn2nc(C)cc2C)c(C)c1 | 8.75
COc1ccc(NC(=O)CN2CCCCC2)cc1.O=C(O)C(=O)O | 10.6
Cc1ccc(C(=O)N[C@@H](C)CN2C3=NC[C@H](Cc4ccccc4)N3C[C@H]2Cc2ccc(O)cc2)cc1Br | -68.1
O=C(COc1ccccc1Cl)N1CCN(c2ccc([N+](=O)[O-])c(N3CCCCC3)c2)CC1 | 0.717
CCN(CC)CCCN1C(=O)CSC1c1ccc([N+](=O)[O-])cc1.Cl (centres unmarked) | -74.4
CN1CCN(C(CNS(=O)(=O)c2ccc(Br)cc2)c2ccc3c(c2)OCO3)CC1 (centres unmarked) | -59.5
COc1ccc(-c2csc(N(CCCN(C)C)C(=O)c3cccs3)n2)cc1.Cl | -51.6
O=c1cc(CN2CCN(C/C=C/c3ccccc3)CC2)c2cc(O)ccc2o1 | -86
COc1cc(NC(=O)C(C)Oc2ccccc2)c(C(=O)O)cc1OC (centres unmarked) | 9.7
COc1ccc(CNC(=O)c2cc3c(=O)n4cccc(C)c4nc3n(CC3CCCO3)c2=N)cc1 (centres unmarked) | -83.8
CC(C)Cc1ccc(CN2CCCC(NC(=O)c3ccoc3)C2)cc1 (centres unmarked) | -7.26
O=C(CCN1CCN(c2ccccc2)CC1)N/N=C/c1ccccc1O | 9.66
O=C(NCCCN1CCCC1=O)c1cccc(NS(=O)(=O)c2ccccc2)c1 | 13.4
CC(C(O)c1ccc(O)cc1)N1CCC(Cc2ccccc2)CC1.O=C(O)C(O)C(O)C(=O)O (centres unmarked) | -33.4

Structure (SMILES) | hERG current change (%, negative = inhibition) at 1uM [%]
O=C(c1cccc(C(F)(F)F)c1)N1CCCC1 | 8.42
COc1ccccc1C(=O)Nc1ccnn1C1CCN(C2CCSCC2)CC1 | -44.5
CC(=O)c1cccc(OCC(O)CNCCc2ccc(Cl)cc2)c1 (centres unmarked) | 10.6
CC1CCN(CCc2nc3cc(NC(=O)COc4ccc(Cl)cc4)ccc3n2C)CC1 | -60.7
O=C(NC1CCCCC1)NC1CCN(S(=O)(=O)c2ccc3c(c2)OCCO3)CC1 | 9.08
COc1cccc(NC(=O)CNS(=O)(=O)c2ccc3nc(C)sc3c2)c1 | 14.5
CC(NC(=O)C(=O)NCCN1CCN(C(=O)c2ccccc2Br)CC1)c1ccccc1 (centres unmarked) | 9.08
O=C(c1ccc(F)cc1)N1CCN(Cc2ccccc2)CC1 | 10.5
O=C(CN1CCCCC1)Nc1cc(Cl)ccc1Cl | -0.089
COCCN1C(=O)N[C@H](c2cccc(C(F)(F)F)c2)C(C(=O)OC)=C1C | 5.44
O=c1cc(CN2CCN(Cc3ccccc3)CC2)c2ccc(O)cc2o1 | -79.7
O=C(CN(C(=O)CNC(=O)c1cccs1)c1ccc2c(c1)OCCO2)NC1CCCC1 | -3.99
COc1ccc(C(=O)CSc2nc(-c3ccccn3)nc(C)c2Cl)cc1 | 13
O=C(N/N=C\c1cccnc1)c1cc(-c2ccc(Cl)s2)[nH]n1 | 8.22
Cc1ccc(OCC(=O)N2CCN(Cc3ccc([N+](=O)[O-])cc3)CC2)cc1.O=C(O)C(=O)O | -85
CN(CCNC(=O)C1CCC(=O)N(Cc2cccc(F)c2)C1)CCc1ccccc1 (centres unmarked) | -14.8
CN=C1S/C(=C\c2ccc(O)c(OC)c2)C(=O)N1C | 14
CCCCOC(=O)c1ccc(OC(=O)c2cccnc2)cc1 | 5.73
COC(=O)c1cc2c(=O)n3ccccc3nc2n(Cc2cccnc2)c1=N | -51.5
